Source: PubChem BioAssay AID602292 (National Center for Advancing Translational Sciences (NCATS), 2012)
Screen size: about 1,300 compounds; about 380 (29%) were called active. About 37% were inconclusive and are not listed. Calls follow the shape of the dose curve; as a rule, active = well fitted inhibition curve with a large enough effect; inconclusive = small, poorly fitted or top-dose-only effect; inactive = flat fitted curve, though single readings scatter. This is one part of the list.

Target: Thyrotropin receptor (Homo sapiens) (UniProt P16473)
Sequence (P16473 whole entry, looked up): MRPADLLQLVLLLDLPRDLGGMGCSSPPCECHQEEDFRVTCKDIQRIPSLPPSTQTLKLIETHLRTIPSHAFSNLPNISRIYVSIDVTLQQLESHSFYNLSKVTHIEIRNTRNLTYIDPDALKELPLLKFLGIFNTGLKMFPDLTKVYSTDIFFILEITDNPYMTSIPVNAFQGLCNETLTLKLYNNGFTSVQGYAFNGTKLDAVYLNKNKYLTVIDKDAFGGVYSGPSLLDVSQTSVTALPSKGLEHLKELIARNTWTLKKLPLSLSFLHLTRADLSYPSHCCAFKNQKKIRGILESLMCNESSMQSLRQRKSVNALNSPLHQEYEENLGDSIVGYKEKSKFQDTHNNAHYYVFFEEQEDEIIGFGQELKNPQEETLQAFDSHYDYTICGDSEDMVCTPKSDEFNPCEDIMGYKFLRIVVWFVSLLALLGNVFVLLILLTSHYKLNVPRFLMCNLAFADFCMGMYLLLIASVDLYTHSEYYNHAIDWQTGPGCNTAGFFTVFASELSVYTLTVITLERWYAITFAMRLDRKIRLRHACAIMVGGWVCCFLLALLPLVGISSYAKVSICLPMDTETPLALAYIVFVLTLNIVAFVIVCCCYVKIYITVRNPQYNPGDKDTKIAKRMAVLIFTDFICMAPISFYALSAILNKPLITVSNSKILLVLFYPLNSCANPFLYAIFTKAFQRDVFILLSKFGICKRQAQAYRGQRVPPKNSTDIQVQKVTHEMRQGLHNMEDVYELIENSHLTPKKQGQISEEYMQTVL
Assay: qHTS for antagonists of the Thyroid Stimulation Hormone Receptor: Hit Validation in Primary Screen; also: nearly all actives have a fitted effect of over 80% in size;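 as to activity change, negative = inhibition: cells stimulated with TSH at EC80 of 4 nM during compound exposure; cAMP by competitive HTRF where cellular cAMP lowers the 665 nm FRET signal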
Settings: TSHR-expressing cells, cAMP antagonist mode; series mostly up to 58 µM; activity change, negative = inhibition: at the top concentration
Excerpt: The thyroid-stimulating hormone receptor (TSHR) is a member of the 7 trans-membrane-spanning receptor (7TMR) family of cell surface receptors. TSHR-mediated hyperthyroidism is important in thyroid pathology. The development of small molecule antagonists of TSHR may lead to therapeutic approaches for TSHR-mediated hyperthyroidism caused by constitutively activating mutations or stimulating auto-antibodies associated with Graves' disease. Graves' disease is the leading cause of hyperthyroidism and is caused by autoantibodies that stimulate TSHR (TsAbs) causing thyroid growth and unregulated overproduction of thyroid hormones and existing treatments have liabilities (agranulocytosis). In addition, TSHRs are known to be expressed in multiple extrathyroidal tissues including bone, brain, kidney, testis, fat and cells of the immune system but the role of the TSHR in these tissues is not clear. Therefore, TSHR antagonists/inverse agonists could be used as probes of extrathyroidal TSHR function. Finally, TSHR inverse agonists, which are a subclass of antagonists that inhibit agonist-independent (or basal or constitutive) TSHR signaling, could be used to inhibit TSH-independent signaling in patients with recurrent or metastatic thyroid cancer who are receiving thyroid hormone to suppress TSH.
In collaboration between scientist from the NCGC and the NIDDK, a miniaturized HTRF high-throughput screen was developed. It's a cell based assay, where an anti cAMP antibody contains a fluorescent cryptate tag (excitation 337 nm; emission 620 nm) and the acceptor is cAMP-d2 (excitation 620 nm; emission 665 nm). When antibody and cAMP-d2 interact and are excited by a 337 nm light, a FRET occurs resulting in emission at 665 nm. The assay is competition between cAMP-d2 and cAMP (from the cell lysate). The homogeneous protocol allows for one step dispense after stimulation that is automation friendly. This is a hit validation assay using the primary screen format.
NIH Chemical Genomics Center [NCGC]
NIH Molecular Libraries Probe Centers Network [MLPCN]
Assay Provider: Marvin Gershengorn, NIDDK
1. 3ul of 200 TSHR freshly harvested cells/well are dispensed into a 1536 TC-treated white solid bottom plate.
2. Through pintool addition, 23nl of compounds and control in 100% DMSO are added to the plate.
3. Then 1ul of EC80 TSH (4nM final) is added to the plate.
4. Assay is incubated at 37 deg C for 2 hours.
5. 2ul of cAMP antibody diluted 1:20 in lysis buffer is added.
6. Immediately following, 2ul of d2 diluted 1:20 in HBSS is added seperately.
7. The assay is incubated for 30 minutes at ambient room temperature.
8. The result is obtained by using a ViewLux read-out with HTRF settings.
% is scaled to controls: 0 for no effect and ±100 for the full control effect; potency is read from the fitted curve at half-maximal effect.

Row | SMILES | Potency | activity change, negative = inhibition
1 | COc1ccc(-c2nn(-c3ccccc3)cc2/C=N/NC(=O)c2ccc(Br)o2)cc1 | 9.53 µM (active) | –
2 | O=C(c1ccc2c(c1)OCO2)N1CCN(S(=O)(=O)c2ccc(Cl)cc2)CC1 | – | -1.21% (inactive)
3 | C/C(=N\NC(=O)c1nnn(-c2nonc2N)c1-c1ccc(Cl)c(Cl)c1)c1ccncc1 | – | -2.3% (inactive)
4 | Cn1c2c(c(=O)n(C)c1=O)C(C(F)(F)F)(C(F)(F)F)N=C(c1ccc(Cl)cc1)N2 | 19 µM (active) | –
5 | CC[n+]1ccc(/C=C/c2ccc(N(C)C)cc2)c2ccccc21 | 26.9 µM (active) | –
6 | COC(=O)c1sc(-c2ccc(C(C)(C)C)cc2)cc1NC(=O)/C=C/C(=O)O | 26.9 µM (active) | –
7 | Cc1ccc(CNS(=O)(=O)c2ccc(CN3C(=O)c4cccnc4C3=O)s2)o1 | – | -5.65% (inactive)
8 | COC(=O)c1ccc(/C(O)=C(\C#N)c2nc3ccccc3s2)cc1 | 15.1 µM (active) | –
9 | O=C(COc1ccc(Cl)cc1)Nc1nc(-c2cccs2)cs1 | 23.9 µM (active) | –
10 | O=C1OC(CC(=O)N(Cc2nnc(-c3ccc(Cl)cc3)o2)C2CC2)c2ccccc21 (stereo not drawn) | – | -6.17% (inactive)
11 | Cn1c(CNC(=O)C(Cc2ccccc2)NC(=O)c2ccccc2)cc(=O)n(C)c1=O (stereo not drawn) | – | -1.24% (inactive)
12 | O=C(Nc1nc(-c2cccs2)cs1)c1cccc(S(=O)(=O)N2CCCCCC2)c1 | – | -9.77% (inactive)
13 | O=C(Cn1ncc2c([nH]c3ccccc32)c1=O)NCC1CCN(Cc2ccc(F)cc2)CC1 | – | -2.88% (inactive)
14 | Cc1cccc(NC(=O)CCN2CCN(C)CC2)c1 | – | -2.77% (inactive)
15 | Cc1cc(-n2c(C)cc(C(=O)CSc3[nH]c(=O)cc(C(F)(F)F)c3C#N)c2C)no1 | 9.53 µM (active) | –
16 | CCOc1cc(S(=O)(=O)n2cnc(C)c2)ccc1Cl | – | -13.9% (inactive)
17 | COc1cccc(NC(=S)N2CCCN(Cc3ccc(F)cc3)C2)c1 | – | -5.53% (inactive)
18 | CC(=O)N/C(=C\c1ccc(Cl)cc1)C(=O)O | – | -3.51% (inactive)
19 | Cc1ccc(NC(=O)Cn2nnc(C(=O)NCCc3ccccc3)c2N)c(C)c1 | – | -7.03% (inactive)
20 | O=C1NC(=S)S/C1=C\c1ccc(SCc2ccccc2)o1 | 6.01 µM (active) | –
21 | Cc1ccc(S(=O)(=O)N2CCN(C(=O)Cc3ccsc3)CC2)c(C)c1 | – | -0.288% (inactive)
22 | Cc1ccc(S(=O)(=O)N2CCCC(C(=O)NC3CCCC3)C2)cc1Cl (stereo not drawn) | – | -6.48% (inactive)
23 | Cc1ccc(Sc2ncccc2NC(=O)c2ccccc2Cl)cc1 | – | -0.893% (inactive)
24 | COc1cccc(OC)c1C(=O)Nc1ccc2c(c1)N(S(=O)(=O)c1cccs1)CCC2 | – | -6.48% (inactive)

Row | SMILES | Potency | activity change, negative = inhibition
25 | COc1ccc(-c2csc(/C(C#N)=C\c3ccc(O)c([N+](=O)[O-])c3)n2)cc1OC | 1.9 µM (active) | –
26 | O=[N+]([O-])c1c(Nc2cccc(O)c2)cc(Cl)c2nonc12 | 10.7 µM (active) | –
27 | COc1cc(/C=C/C(=O)c2ccc(NS(=O)(=O)c3ccc(C)cc3)cc2)ccc1OC(F)F | – | -7.78% (inactive)
28 | O=C(Nc1ccccc1Cl)/C(Cl)=C(\Cl)S(=O)c1ccccc1 (stereo not drawn) | 26.9 µM (active) | –
29 | COc1ccc(-n2c(SCC(=O)Nc3cc(C)on3)nc3c(c2=O)SCC3)cc1OC | – | -4.24% (inactive)
30 | O=C1NC(=S)SC1=C1CCCCCC1 | 30.1 µM (active) | –
31 | Cn1nnnc1SCC1=C(C(=O)O)N2C(=O)C(NC(=O)C3CC3c3ccccc3)C2SC1 (stereo not drawn) | – | -2.74% (inactive)
32 | Nc1nc(SCC(=O)NCC2CCCO2)[nH]c(=O)c1NC(=O)c1ccc(F)c(F)c1 (stereo not drawn) | – | -3.95% (inactive)
33 | Cc1nn(-c2ccc(N3CCOCC3)nn2)c(C)c1CCC(=O)NCc1ccccc1F | – | -2.51% (inactive)
34 | COC(=O)c1ccc(NC(=O)c2ccccc2)o1 | – | -9.82% (inactive)
35 | Cc1cc(C)cc(N=C2NC(=O)CS2)c1 | – | -5.01% (inactive)
36 | COc1ccc(NC(=O)Cn2nnc(C(=O)NCc3cccs3)c2N)c(OC)c1 | – | -0.749% (inactive)
37 | O=C1C=C(c2ccc(Cl)c(C(F)(F)F)c2)C[C@@H](c2ccc(F)cc2)C1 | – | -9.8% (inactive)
38 | CCOc1ccccc1NC(=O)C(NCCc1ccc(OC)cc1)c1ccccc1 (stereo not drawn) | – | -6.08% (inactive)
39 | Cc1[nH]n(-c2ccccc2)c(=O)c1N=Nc1c(O)cc(S(=O)(=O)N(C)C)c2ccccc12 | 8.49 µM (active) | –
40 | CC(C)(C)NC(=O)C(c1ccc(O)cc1)N(Cc1ccccc1)C(=O)CCC(=O)Nc1nccs1 (stereo not drawn) | – | -6.86% (inactive)
41 | C#C[C@]1(OC(C)=O)CCC2C3CCC4=CC(=O)CC[C@@H]4C3CC[C@@]21C (stereo partly drawn) | 13.5 µM (active) | –
42 | Cc1sc2ncn(CC(=O)NCCCC(=O)NCc3ccc(F)cc3)c(=O)c2c1C | – | -3% (inactive)
43 | CC(=O)C1=C(O)C(=O)N(c2ccc(O)cc2)C1c1cccc(F)c1 (stereo not drawn) | – | -6.31% (inactive)
44 | CC(C)COc1cccc(-c2cc(C(=O)Nc3ccon3)c3ccccc3n2)c1 | – | -9.56% (inactive)
45 | CCCn1nnc(NC(=O)C(C)Oc2ccc(Cl)cc2Cl)n1 (stereo not drawn) | – | 1.58% (inactive)
46 | Cc1ncsc1CCOC(=O)C1C2CC3CC(C2)CC1C3 (stereo not drawn) | 30.1 µM (active) | –
47 | O=C(N/N=C/c1cccc(Oc2ccc([N+](=O)[O-])cc2[N+](=O)[O-])c1)c1cncc(Br)c1 | 30.1 µM (active) | –
48 | COc1ccc(Br)cc1/C=N/NC(=O)CN1CCCCC1 | – | 0.691% (inactive)
